This assay concerns the target T1, FBXL12, Q9NXK8.
T1 chain: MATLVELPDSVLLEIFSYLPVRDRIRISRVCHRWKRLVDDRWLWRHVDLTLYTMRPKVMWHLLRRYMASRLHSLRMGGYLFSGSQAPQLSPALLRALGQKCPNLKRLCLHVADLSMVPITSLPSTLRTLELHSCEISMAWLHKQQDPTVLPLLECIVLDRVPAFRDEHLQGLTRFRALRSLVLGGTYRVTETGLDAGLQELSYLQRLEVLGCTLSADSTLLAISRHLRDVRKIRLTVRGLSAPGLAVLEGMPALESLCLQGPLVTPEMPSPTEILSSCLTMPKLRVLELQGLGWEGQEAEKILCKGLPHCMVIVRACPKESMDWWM
As to the kind of experiment: median log2 fold change of GCK-ALFA target abundance (FLAG IP / Myc IP barcode read proportion) (log2 ratio); each designed protein is fused to an ALFA-tag nanobody in HEK293 cells to bring the named protein to FLAG-tagged glucokinase (GCK); Myc marks an untargeted standard; higher = target protein stabilised (more abundant). As to conditions: target protein: 3xFLAG-MCP-GCK-ALFA reporter; HEK293 landing pad (RPLP). As to the method: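 LABEL-seq trans screen in HEK293 landing-pad cells. Each de novo designed 100-aa effector handle, binding the indicated effector (E3 ligase, DUB or autophagy protein), is fused to a constant NbALFA target handle and induced with 2 ug/mL doxycycline. A FLAG-MCP-GCK-ALFA target and a Myc-MCP standard reporter were transfected, and after 48 h circRNA barcodes were recovered by anti-FLAG and anti-Myc IP and sequenced. The value is the median across barcodes (at least 3 per design) of log2(FLAG/Myc read-proportion ratio), with the two transfection replicates pooled. Negative values mean degradation and positive values mean stabilisation of the target.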

B1: FBXL12_hotspot_9_121 (protein)
chain: RIVVIRQFIESEEEVGPTVRRAVAYARAAADAGWRVIIVISAASPEVAEAARRVLEEELGEEVAELRARGARIVVTSSREEAERKKAELLEAALAEEDAA
With B1, the “median log2 fold change” value is -0.228.

B2: FBXL12_hotspot_82_98 (protein)
chain: MISIIGLVNRPPETAVESLRNTAETMIAIVEGARAAGVEVERAVLVVRADPETRAVAEELRPRLEAAGIEVHLKETSEEALATKEAILEEIERRWEEEEE
Take B2: the “median log2 fold change” value turned out to be 0.108.

B3: FBXL12_hotspot_9_109 (protein)
chain: RTRVVVGVVTSPETADSTLAMLRAVTSGLSRHDDRVHVLIVVQDPANRDALLARAEAVAAELEAEHPNVRVRVVAAPDEEAAEAARAAFLAEVDAEEAAA
As to B3, the “median log2 fold change” value is 0.0457.

B4: FBXL12_hotspot_9_115 (protein)
chain: RTILVVASANTVERVRSTLETALKISIGLAEAGHKVILLIAAATEEVLEKAKELLETELKPLVEKLKELGVEVKEPVLYEEAEPLKEEILEEIDEEEEEE
For the molecule B4, the “median log2 fold change” value stood at 0.00902.

B5: FBXL12_hotspot_9_110 (protein)
chain: SSILVIAHVTTRETADTTLATARAVTTGLAAHHDRVDVLIVVSDPEHADEMAALAEATAAELEAEHPNVRAEVVRAPDEAAGRAAIEAREAEFLAAAAEE
As to B5, the “median log2 fold change” value is -0.0129.

B6: FBXL12_hotspot_9_125 (protein)
chain: RHVIISVTARTEEELREKIDRALDYAEAAAAAGWKVHLIVSGLSPELLAAAKELLATEHAERVAALKAAGAEIHLKETVEEGEALKAEILAEIEEEAERE
Regarding B6, the “median log2 fold change” value turned out to be 0.23.

B7: FBXL12_hotspot_109_7 (protein)
chain: MTVIVGGLATRPEHAERTARYVLTITRGLLAAGHRVRVVLAGTEESREILEAAAAELRALGAEVTLVVAETPEEARALYEERLAEAEEELDEEEEEEEEE
Take B7: the “median log2 fold change” value is 0.117.

B8: FBXL12_hotspot_9_103 (protein)
chain: MTVLVVGRATTPESVRTTVRTAVEIAEGLVAAGHEVVLILYAADPEVAEVLRRTVEEEFGERVAALRAAGARVVVAPDLEAGERAKREALEEIERREEEE
On to B8, for which the “median log2 fold change” value amounted to 0.0779.

B9: FBXL12_hotspot_9_123 (protein)
chain: MIVVIRENVKREEDIEPALRRAVAYAEAAAEAGWRVILVFSASSEELKEKAKEILETKLGERVARLKARGARIVVTATEEEAERKKRELLEEALREEDEA
B9: the “median log2 fold change” value is -0.0307.

B10: FBXL12_hotspot_9_112 (protein)
chain: MTVILGVYAETEEELRRKLERALEYAEAALEAGWEVHIVVGAATPELAEAARRLLEEELGERVAELRARGAVIRVEETFEAARARREEIREEIERRAEEE
In the case of B10, the “median log2 fold change” value is -0.276.

B11: FBXL12_hotspot_9_105 (protein)
chain: KHIIVVASAATKEAFLNSSRTALEIAIGLAKAGHKVTVILSYDDPEKFEEWRAALEEELKELLEEAKELGIKIHYAPSPEEKERILEEVLEEHDEEEEEE
On to B11, for which the “median log2 fold change” value is 0.136.

B12: FBXL12_hotspot_81_97 (protein)
chain: KELDIVLSQQVQPGDTVEQVRAGLQYQVDLVEAAKAAGVKIRSITVRFSIDTSAFSPEEIEAILAAVEEARARIEALAKEAGAKLIDESAAAIAAVRAAL
Regarding B12, the “median log2 fold change” value came out at 0.149.

B13: FBXL12_hotspot_82_99 (protein)
chain: SIAIIGLVNRPPETAVASLRNTADTIITLVEGAREAGVEVVRAVLVVHADPETRAEAERLRPRLEAAGVEVHLEATSAAADARAEAIRAAIEARFAAEDA
For the molecule B13, the “median log2 fold change” value is 0.0901.

B14: FBXL12_hotspot_95_102 (protein)
chain: QRKVVVVYRHTVTPENLEQALAGLRRAKEIVEGLKAAGVEVYAVVAVSAETEEQRAQLEAEAEKVAKAADYALVEILLGATPEEVEERAEEMLEEVLKKI
On to B14, for which the “median log2 fold change” value was found to be 0.243.

B15: FBXL12_hotspot_134_9 (protein)
chain: RTVVVIVSANGVSDAQARAAVDRAETIIAGLRAAGHRVLFVLVLSLADAAVGDALVARARAAAAAHGAEVVAAENVPAADFEAVLAAARARALARLDELE
As for B15, the “median log2 fold change” value came out at 0.11.

B16: FBXL12_hotspot_9_111 (protein)
chain: SSILVVAHVTTAETADSTLETAEAVTRGLAEHHDEVKVLIVVTDPENADEMAAKAEAVAERLEAEHPNVTATVVRAPDEAAGRAAIEAAEAAFLAEADAA
Consider B16, for which the “median log2 fold change” value is 0.154.

B17: FBXL12_hotspot_9_117 (protein)
chain: KTVIIGVVAATPEAARSTLAVAREIARGLAEAGIKVHVIMAASSEETREEVLAIFREAGAEIQAELADKGVKVRVAETMEEYERLKAEVLEEIDREEEEE
On to B17, for which the “median log2 fold change” value is 0.0889.

B18: FBXL12_hotspot_9_120 (protein)
chain: RIVVIHEFLESLEDVGPRLTRAVDIAETAADAGWKVILVFSAASPEVAAAARRYLAEELGERVAALEARGAVIRVAESREEAERIKRELLEEALREEDEA
As to B18, the “median log2 fold change” value is -0.0369.

B19: FBXL12_hotspot_9_113 (protein)
chain: RILVLSAFAETKEEAEEKLARIREWARAAAAAGWDVIIVVAASTEEVAEYARRLLEELEAELRAAYPDVRVRVDVRLTREEAEETKARLLAEALEEEDRR
As for B19, the “median log2 fold change” value was -0.106.

B20: FBXL12_hotspot_95_100 (protein)
chain: RRVVVVVFRHLVTPESAETVRQGVARFKAIVEGLRAAGVEVVAVLVLSYEDEESRALAEELKAEAAPLLDYAHLAPTREAAEAAYAELKARALAEADRLE
With B20, the “median log2 fold change” value is -0.315.

B21: FBXL12_hotspot_9_116 (protein)
chain: KTVVVLARALRVETVESTLRTALEIAIGLAKAGVKVHLVIGAADEEVLAKARELLATRLAPLVEEARALGVEVHEPALYEEAEALVEEILEEIDEEEEEE
Take B21: the “median log2 fold change” value is 0.0101.

B22: FBXL12_hotspot_9_106 (protein)
chain: MTILVTAYFEEESTIETTLKYALEIALGLAKAGHKVKVLIGAANEELLKKAKEILETKLKEIVEELKKLGVEIILVDSKEEYEKKKEELLKEAEEEEKEA
With B22, the “median log2 fold change” value is -0.24.

B23: FBXL12_hotspot_9_124 (protein)
chain: MHVIISQYAETEEEARRQIERALEYAKAAAEAGWKVTVIFSASTEELKEFIEELLETEYAEEVAELKAKGVEIHVVETEEEAERLKEEILEEIEEEAEEE
For the molecule B23, the “median log2 fold change” value was -0.161.

B24: FBXL12_hotspot_95_101 (protein)
chain: MRRVIILVRQAVTAENIESAIQAIERAAAIARGLRAAGVEVKLIVVAHAPDEETRARIEAAVERHRDVIDEFVLEETEEAMEEKAEELLEEALEEIDEAE
For the molecule B24, the “median log2 fold change” value was -0.00895.

B25: FBXL12_hotspot_9_119 (protein)
chain: KVLVIYERIENPEDVEPAIERAIEYARAAAEAGWKVIVVFSAANPEIAEHTRRLLETRFGEEVAELEARGARIVVRDNEEEAEETKERLLREALEEEDRE
As to B25, the “median log2 fold change” value was 0.0418.

B26: FBXL12_hotspot_9_104 (protein)
chain: KHIVIVASASTREAFLNSARTALEIAIGLAKAGHKVTVILHHTRPETAEEARAAVKKELAELIEEAKELGIEIRFAATEEELERLLEEALREADEEEERE
B26: the “median log2 fold change” value stood at 0.00127.

B27: FBXL12_hotspot_9_122 (protein)
chain: RIVVISEFVESPEEVEPVVRRAVEYAEAAAAAGWRVIIVIAAASPEVAEHARRVLEERFGERVARLRAAGARIEVRASREEAERAKRELLEEALAEEDAA
Take B27: the “median log2 fold change” value stood at 0.0626.

B28: FBXL12_hotspot_127_8 (protein)
chain: SDIEVRVSVPTYQSYRYAVAILLEMLKIDVKNGGKNVEKLLEQLKALMEDAAKHLPKEDVLELLDEAIKSLKELKKESPEHKELFDKAIKYLEKLRKEVE
On to B28, for which the “median log2 fold change” value is -0.133.

B29: FBXL12_hotspot_9_108 (protein)
chain: MLRILVATVSSLETAGPTIETAAAIARGLVAAGHRVRVIFISANAETGEEMLALARERLGALAAEEGRVTVVLRLAENEEEAEEIKEELLEEALEEVDRA
For the molecule B29, the “median log2 fold change” value was -0.0498.

B30: FBXL12_hotspot_9_114 (protein)
chain: RVLVLSFFAETREEAERELARMEEWARAALAAGWDVLIVVAAATEEVAAHARELLARMEAALRAAYPDRRVRVAVALTREAAAAAKAALLAELLAEADAA
As for B30, the “median log2 fold change” value was -0.157.

B31: FBXL12_hotspot_9_118 (protein)
chain: RVLVISEYVRSEAEVEPAIARALAYARAAADAGWRVIVVISAASPAIAAHARRLLATRYGEEVAELRARGARIVVRDSRAAAEAEKARLLAEALAAEDAA
Regarding B31, the “median log2 fold change” value is -0.563.

B32: FBXL12_hotspot_9_107 (protein)
chain: KTVLVTAYFEKEETVETTLKYAMEIALGLAEAGHKVRVLIGAKNEEILKKAKEILETKLKETVERLKELGVEIIFVSSEEEYEKKKKELLEEMEKEEEEA
Regarding B32, the “median log2 fold change” value came to 0.196.
